Reference: PubChem BioAssay (NCI)
Compounds without any hit were thinned out: in the full panel of roughly 83,000, 20% have a hit.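 Treatment: one concentration, 48 hours, 96-well format. Scoring: percent growth, with anything below 10 considered active.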 Active and inactive are the calls of the source.

Legend:
Test in all cases: NCI-60 one-dose screen, 48 h (100 = growth as untreated, 0 = no growth, -100 = all killed)
[1] = test system: SR leukemia; conditions: 10 µM unless noted
[2] = test system: RPMI-8226 leukemia; conditions: 10 µM
[3] = test system: OVCAR-8 ovarian; conditions: 10 µM unless noted
[4] = test system: OVCAR-5 ovarian; conditions: 10 µM unless noted
[5] = test system: OVCAR-4 ovarian; conditions: 10 µM unless noted
[6] = test system: SK-OV-3 ovarian; conditions: 10 µM
[7] = test system: IGROV1 ovarian; conditions: 10 µM unless noted
[8] = test system: OVCAR-3 ovarian; conditions: 10 µM unless noted
[9] = test system: HS 578T breast; conditions: 10 µM unless noted
[10] = test system: NCI/ADR-RES ovarian; conditions: 10 µM unless noted
[11] = test system: T-47D breast; conditions: 10 µM
[12] = test system: BT-549 breast; conditions: 10 µM unless noted
[13] = test system: MDA-MB-435 melanoma; conditions: 10 µM unless noted
[14] = test system: SW-620 colon; conditions: 10 µM unless noted
[15] = test system: MCF7 breast; conditions: 10 µM unless noted
[16] = test system: HCT-116 colon; conditions: 10 µM unless noted
[17] = test system: HCC-2998 colon; conditions: 10 µM unless noted
[18] = test system: KM12 colon; conditions: 10 µM unless noted

Measured: growth

Cc1ccc(-c2c3c(N)c4c(nc3nc3c2c(C)nn3-c2ccccc2)CCCC4)cc1
inactive: [2] 94.1% | [3] 98.1% | [4] 101% | [5] 96% | [6] 99.9% | [7] 98.6% | [8] 116% | [9] 105% | [10] 106% | [11] 92.6% | [12] 109% | [13] 96.4% | [14] 97.1% | [15] 94.2% | [16] 90.2% | [17] 107% | [18] 105%
active: [1] -4.06%

COc1ccc(C(=O)C2=CC(=O)C(=O)C2)cc1OC
inactive: [1] 94.3% | [2] 98.7% | [3] 113% | [4] 98.2% | [5] 109% | [6] 104% | [7] 99.3% | [8] 108% | [9] 110% | [10] 99.5% | [11] 99.7% | [12] 93.8% | [13] 106% | [14] 107% | [15] 95.9% | [16] 103% | [17] 108% | [18] 106%

CNc1ccc(Br)cc1-c1n[nH]c(=O)[nH]c1=O
inactive: [1] 103% | [2] 104% | [3] 100% | [4] 98.3% | [5] 90.9% | [6] 102% | [7] 106% | [8] 116% | [9] 84.1% | [10] 105% | [11] 109% | [12] 99.9% | [13] 98.8% | [14] 92.9% | [15] 90.2% | [16] 98.2% | [17] 107% | [18] 111%

Cc1ccc(S(=O)(=O)N2C/C(=C\c3cc(F)cc(F)c3)C(=O)/C(=C/c3cc(F)cc(F)c3)C2)cc1
active: [1] 3.56% | [2] -15.1% | [3] -29% | [4] -30.6% | [5] -31.4% | [7] -58.6% | [8] -82.9% | [10] 7.23% | [11] -0.238% | [12] -16.9% | [13] -76.6% | [14] -47% | [15] -75.4% | [16] -93.9% | [17] -82.6% | [18] -30.6%
inactive: [6] 14.9% | [9] 11.3%

COC(=O)C1C2CC3c4[nH]c5cc(OC)ccc5c4CCN3CC2CC(OC2CCCCO2)C1OC (stereo not drawn)
inactive: [1] 88.5% | [2] 87.5% | [3] 96.2% | [4] 105% | [5] 93.6% | [6] 101% | [7] 114% | [8] 107% | [9] 96.2% | [10] 95.4% | [11] 108% | [12] 97.2% | [13] 101% | [14] 100% | [15] 95.8% | [16] 103% | [18] 105%

COc1ncc(F)c(OC)n1
inactive: [1] 94% | [2] 101% | [3] 97.3% | [4] 97.9% | [5] 90% | [6] 97.8% | [7] 103% | [8] 114% | [9] 118% | [10] 105% | [11] 104% | [12] 108% | [13] 106% | [14] 107% | [15] 96.6% | [16] 101% | [17] 110% | [18] 105%

COc1nc2c(cc1S(=O)(=O)c1ccccc1)CCc1c-2cnn1-c1ccccc1
inactive: [1] 45.4% | [2] 62.6% | [3] 76.4% | [4] 81.1% | [5] 76.7% | [6] 87.2% | [7] 79.6% | [8] 88.9% | [9] 85.2% | [10] 80.8% | [11] 40.4% | [12] 78.7% | [13] 69.3% | [14] 89.9% | [15] 75.5% | [16] 72.4% | [17] 98.1% | [18] 100%

COc1ccc(/C=C2\CN(Cc3cn(CCCNc4ccnc5cc(Cl)ccc45)nn3)C/C(=C\c3ccc(OC)c(OC)c3)C2=O)cc1OC
inactive: [5] 21.3% | [6] 36.5% | [7] 31.7% | [8] 12.7% | [9] 34% | [10] 94.4% | [11] 49.5% | [15] 36.9%
active: [1] -11.8% | [2] -35.5% | [3] 6.8% | [4] 2.05% | [12] -56.1% | [13] -28.9% | [14] -16.7% | [16] -64.6% | [17] -87% | [18] -64%

CCN(C(=O)c1ccc2c3c(cccc13)C=C2)c1ccccc1
inactive: [1] 83.4% | [2] 96.7% | [3] 91.2% | [4] 90.5% | [5] 106% | [6] 96% | [7] 102% | [8] 112% | [9] 120% | [10] 93.2% | [11] 96% | [12] 107% | [13] 90.9% | [14] 111% | [15] 109% | [16] 97.8% | [17] 123% | [18] 118%

CC(C)(C)[Si](C)(C)OC1[C@@H](COC(=O)NC(=O)CCl)O[C@@H](n2cnc3c(N)ncnc32)[C@H]1O[Si](C)(C)C(C)(C)C (stereo partly drawn)
active: [1] -57.5% | [2] -29.5% | [3] -7.49% | [7] -68.3% | [8] 0.626% | [12] -17.9% | [13] -28.2% | [14] -21.8%
inactive: [4] 77.4% | [5] 36.9% | [6] 87.8% | [9] 74.5% | [10] 46.6% | [11] 76.3% | [15] 10.6% | [16] 11.2% | [17] 56% | [18] 19.9%

CCCCCCCCCCCCCCNc1nc(CO)ncc1-c1ccc(C(F)(F)F)cc1
inactive: [1] 102% | [2] 93.9% | [3] 99.5% | [4] 103% | [5] 112% | [6] 91.7% | [7] 104% | [8] 103% | [9] 93.2% | [10] 100% | [11] 95.6% | [12] 110% | [13] 102% | [14] 103% | [15] 96.2% | [16] 94.1% | [17] 99.4% | [18] 99.4%

COc1cccc(-c2ccc3c(c2)C2CCN(Cc4ccccc4)C3C2)c1 (stereo not drawn)
inactive: [1] 18.4% | [2] 59.4% | [3] 85% | [4] 84.4% | [5] 86.5% | [6] 71.1% | [7] 59.9% | [8] 72.2% | [9] 90% | [10] 68.8% | [11] 76.3% | [12] 64.2% | [14] 53.6% | [15] 60.1% | [16] 58.4% | [17] 83.5% | [18] 56.7%
active: [13] 9.08%

CSc1ccc(OC(C)=O)cc1C
inactive: [1] 95.7% | [2] 101% | [3] 100% | [4] 99.4% | [5] 99.6% | [6] 95% | [7] 103% | [8] 106% | [9] 103% | [10] 103% | [11] 90.6% | [12] 98% | [13] 91.3% | [14] 105% | [15] 100% | [16] 101% | [17] 102% | [18] 101%

Cc1ccc(N=c2nc3sc4c(C)ccc(C)c4n3c(N)c2C#N)cc1
inactive: [1] 111% | [2] 85.1% | [3] 104% | [4] 104% | [5] 88.9% | [6] 96.3% | [7] 95.1% | [8] 106% | [9] 104% | [10] 106% | [11] 90.8% | [12] 97.2% | [13] 110% | [14] 105% | [15] 88.3% | [16] 94.4% | [17] 110% | [18] 97.7%

Cc1nc(NN)c([N+](=O)[O-])c(NN)n1
inactive: [1] 73.5% | [2] 82.5% | [3] 102% | [4] 92.8% | [5] 114% | [6] 121% | [7] 108% | [8] 99.9% | [9] 139% | [10] 119% | [11] 103% | [12] 107% | [13] 104% | [14] 104% | [15] 98.7% | [16] 99.2% | [18] 104%

CC(C)OC1=C(Cl)C(=O)c2ccccc2C1=O
active: [1] 9.89% | [11] -24.6%
inactive: [2] 24.5% | [3] 75.9% | [4] 101% | [5] 71.9% | [6] 103% | [7] 99.1% | [8] 78% | [9] 81.5% | [10] 87.2% | [12] 59.7% | [13] 97.3% | [14] 56.6% | [15] 73.2% | [16] 39.4% | [18] 41.2%

C[C@H]1C(=O)C23CCC1C[C@@]21O[C@@H]2C(C)(C)C=CC(=O)C23COC1=O
inactive: [1] 102% | [2] 93.5% | [3] 101% | [4] 109% | [5] 108% | [6] 102% | [7] 110% | [8] 126% | [9] 109% | [10] 106% | [11] 98.4% | [12] 106% | [13] 107% | [14] 108% | [15] 99.5% | [16] 96.5% | [17] 104% | [18] 113%
